Bioassay records from PubChem BioAssay.
NPR1 antag = antagonists of human natriuretic peptide receptor Npr1; P16066; HEK293 hNpr1 GloSensor cGMP, ANP-stimulated luminescence; Potency, µM (top dose mostly 46.3 µM), without a hit: top-dose activity change, negative = inhibition, actives largely listed as inhibitors; 76,000 tested, 1.6% active; AID 1347048; calls by dose curve; also: nearly all actives have a fitted effect of over 60% in size
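HEK293 cells stably expressing human Npr1 and cGMP GloSensor pGS-40F, loaded 2 h with 2% GloSensor reagent, given compound 30 min at room temperature. Luminescence read before and 20 min after 0.1 nM hNppA.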
GPT2 inh = inhibitors of human GPT2 alanine aminotransferase. Q8TD30. Recombinant GPT2, coupled pyruvate oxidase/HRP Amplex Red fluorescence. Potency, µM (doses to about 57.7 µM), inactives show at the highest dose activity change, negative = inhibition, most hits filed as inhibitors. 100,000 tested, 0.25% active; also: nearly all actives have a fitted effect of over 60% in size
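Recombinant GPT2 (10ng/uL) with 250uM a-KG and 2mM L-alanine, 30 min at room temperature, in HEPES pH 7.5 buffer. Pyruvate detected by pyruvate oxidase/HRP/Amplex Red fluorescence after 30 min in the dark; AOA (50uM) as positive control.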
HEK cytotox = HEK 293 cell cytotoxicity; 94,000 tested, 6.6% active; Potency, µM (doses to about 115 µM), inactives show at the highest dose activity change, negative = cytotoxicity, most hits filed as inhibitors; HEK 293 viability, ATP luminescence (CellTiter-Glo), 48-72 h; also: nearly all actives have a fitted effect of over 60% in size
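250 HEK 293 cells/well; compound by pintool; incubated 48 or 72 hr at 37 degree Celsius; CellTiter-Glo added, 10 min RT, luminescence imaged.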
NIH3T3 tox = cytotoxic compounds in NIH 3T3 cells; Potency, µM (highest dose often 96.7 µM), for inactives: at the highest dose activity change, negative = cytotoxicity, usual class: inhibitors; 94,000 tested, 4.3% active; NIH 3T3 viability, CellTiter-Glo ATP luminescence, 48-72 h; AID 1345082; also: nearly all actives have a fitted effect of over 55% in size
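First NIH 3T3 cells are plated at 400 cells/well; next compound is pinned in; then plates incubate 48 or 72 hr at 37 °C; finally CellTiter-Glo is added and luminescence read after 10 min.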
Luciferase inh = Photinus pyralis luciferase inhibition. P08659. purified P. pyralis luciferase, luminescence, biochemical. Potency, µM (titrated, usually from 115 µM), hits mostly inhibitors. 76,000 tested, 2.5% active; also: nearly all actives have a fitted effect of over 65% in size
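Purified 10nM P. pyralis luciferase with 10uM D-luciferin and 10uM ATP in 50mM Tris acetate pH 7.5, 10mM Mg acetate, 0.01% Tween-20, 0.05% BSA. qHTS titration; luminescence read by CCD imager.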
Numbers without * were called inactive; i = inactive; ? = inconclusive; . = not tested or not shown; [ ] = remark or other dose. Rows were chosen to be rich in hits. Some 10% of all compounds tested hit in one or more screens of this group. Unless noted, calls follow the shape of the dose curve; as a rule, active = well fitted curve in the direction sought with a large enough effect; inconclusive = small, poorly fitted or top-dose-only effect, or another doubt; inactive = no such curve, though single readings can be large; an effect the other way counts as inactive or inconclusive. % is scaled to controls: 0 for no effect and ±100 for the full control effect; potency is read from the fitted curve at half-maximal effect.

SMILES	NPR1 antag	GPT2 inh	HEK cytotox	NIH3T3 tox	Luciferase inh
C=CCNC(=O)[C@@H]1Cc2cn(Cc3nccn3C)c3cccc(c23)[C@H](CC(C)C)N1	-2%[70.6 µM]	?	?	79µM*	i
COc1ccccc1-c1cc(C(=O)NCc2c(C)cc(C)[nH]c2=O)c2c(c1)ncn2C	5%[70.6 µM]	-9%[88.5 µM]	?	40µM*	i
CC(C)N1CCC(O)(c2csc(CN3CCc4ccccc4C3)n2)CC1	4%[70.6 µM]	0%[88.5 µM]	?	?	i
CC(C)CCN1CCC(O)(c2csc(CN3CCc4ccccc4C3)n2)CC1	5%[70.6 µM]	-15%[88.5 µM]	79µM*	100µM*	i
CC1=C(C(=O)Nc2ccccc2)C(c2cc(C)ccc2C)N2C(CC(=O)N3CCCC3)=CSC2=N1 (stereo not given)	?	i	32µM*	?	i
O=S1(=O)NC2(CCCN(Cc3ccc(Cl)cc3)C2)COc2ccccc21 (stereo not given)	.	3%	?	45µM*	.
COc1ccccc1CN[C@H]1CC(C)(C)[C@@H]2C[C@@](C)(O)CC[C@]12CCC(=O)NCCc1c[nH]c2ccccc12	-14%	?	28µM*	28µM*	i
C[S+](=O)([O-])N1CCC(Cn2ccc3c(N4CCOCC4)nc(-c4cncnc4)cc32)CC1	-9%	?	-15%	?	i
CCN1Cc2cc(OC)ccc2N(CC(O)COc2ccc(OC)cc2)CCC1=O (stereo not given)	.	.	-31%	?	.
CCn1c(=O)c2ccnn2c2ccc(C(=O)NCCCOC(C)C)cc21	-9%	i	?	-11%	i
COc1ccc2nc(C[C@@H]3C[C@@H](C(C)C)[C@H](CNCc4ccc(NC(C)=O)cc4)C=C3C)[nH]c2c1	-15%	i	?	40µM*	i
COc1ccccc1C(=O)N1CCCn2nc(C)c(-c3cccnc3N3CCOCC3)c21	5%[70.6 µM]	-2%[88.5 µM]	i	?	i
COc1ccc(NC(=O)O[C@@H]2CO[C@H]3[C@@H]2OC[C@@H]3n2nnnc2Sc2ccccc2)cc1	-18%	1%	?	?	i
Cn1cc(CNc2ccc(-c3nc(-c4cccc(C(F)(F)F)c4)no3)cn2)cn1	?	-40%[11.5 µM]	25µM*	?	i
COc1ccc(CCC(=O)N2Cc3ccccc3OC3(CCN(C)CC3)C2)cc1	1%	-8%	?	-17%	i
COc1ccc(/C=C/CN2CCC(CCC(=O)Nc3ccccc3Cl)CC2)cc1	1%	-9%	?	79µM*	i
CC(C)CN1C(=O)CO[C@H](c2ccc(NC(=O)c3ccccc3)cc2)[C@H]1CO	-24%[70.6 µM]	i	100µM*	?	i
COc1ccc(NC(=O)c2ccc3c(c2)NC(C)(COc2ccc4[nH]ccc4c2)CO3)cn1 (stereo not given)	-27%	4%	?	?	i
OC1(CN2CCN(c3ccc(F)c(Cl)c3)CC2)CCCNC1 (stereo not given)	3%	i	79µM*	?	i
O=C(NCc1ccc(F)cc1)c1cn2cc(-c3ccc(F)cc3)sc2n1	.	i	?	?	.
O=C(c1ccc2c(c1)CC(=O)N2Cc1ccccc1)N1CCN(C2CCCCC2)CC1	-9%	-15%	?	?	i
O=C(O)CCC(=O)N1Cc2ccccc2CC2(CCCN(Cc3ccc(O)cc3)C2)C1 (stereo not given)	.	i	i	i	.
Cc1nc(NCCc2nc3ccccc3n2C)cc(C2CC(O)C2)n1 (stereo not given)	0%	i	1%	-8%	i
CCC(CC)c1cc([C@H]2CN3CC[C@H]2C[C@@H]3CNC(=O)c2cc(OC)c(OC)c(OC)c2)nc(-c2ccncc2)n1	?	-23%	28µM*	20µM*	i
Cc1noc2c(NCCc3ccccn3)cc(-c3ccccc3)nc12	-2%[70.6 µM]	-18%[88.5 µM]	?	?	i
CCc1ccc(NC(=O)c2cc(-c3ccc[nH]3)n[nH]2)cc1	7%	4%	?	-17%	3.2µM*
CN(c1ccc(Cl)c(Cl)c1)C1CNC1	.	2%[88.5 µM]	112µM*	100µM*	.
O=C1CCN(CC(O)COc2ccccc2)c2ccccc2CN1C1CC1 (stereo not given)	.	.	40µM*	?	.
